# From PubChem BioAssay (EPA / NIEHS)
# Results filed as inconclusive are left out. Calls of active or inactive are those of the source. The calls were made as follows: active = hit-call score of the fitted dose curve at least 0.9, where 1 is the maximum; inconclusive = response in the unintended direction; inactive = score below 0.9.
# Key:
# [1] = target: human Phosphatase and Tensin Homolog (PTEN), PTEN (gene 5728) (UniProt P60484); assay: NVS_ENZ_hPTEN: NovaScreen (NVS) Enzymatic Assay for human Phosphatase and Tensin Homolog (PTEN) (AID 2283203)
# Procedure, shortened: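 Cell-free recombinant human PTEN with fluorescent substrate; product separated by electrophoretic mobility shift and read by fluorescence 1 h after dosing. Primary screen in duplicate at 25 uM, actives followed in concentration series versus DMSO.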
# [2] = target: Tyrosine-protein phosphatase non-receptor type 12 (Homo sapiens) (UniProt Q05209); assay: NVS_ENZ_hPTPN12: NovaScreen (NVS) Enzymatic Assay for human Protein Tyrosine Phosphatase Non-receptor Type 12 (PTPN12) (AID 2283204)
# Procedure, shortened: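 Single-concentration duplicates (25 uM) preceded singleton concentration-response up to 50 uM for chemicals passing threshold. Cell-free recombinant PTPN12 activity was read 1.33 h after dosing via fluorescence after mobility-shift separation; loss of signal versus DMSO.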
# [3] = target: Tyrosine-protein phosphatase non-receptor type 13 (Homo sapiens) (UniProt Q12923); assay: NVS_ENZ_hPTPN13: NovaScreen (NVS) Enzymatic Assay for human Protein Tyrosine Phosphatase Non-receptor Type 13 (PTPN13) (AID 2283205)
# Procedure: NVS_ENZ_hPTPN13 is a biochemical, single-readout assay that uses extracted gene-proteins in a cell-free assay. Measurements were taken 0.5 hour after chemical dosing in a 384-well plate.NVS_ENZ_hPTPN13 is one of one assay component(s) measured or calculated from the NVS_ENZ_hPTPN13 assay. It is designed to make measurements of enzyme activity, a form of enzyme reporter, as detected with fluorescence intensity signals by Fluorescence and electrophoretic mobility shift technology.Data from the assay component NVS_ENZ_hPTPN13 was analyzed into 1 assay endpoint. This assay endpoint, NVS_ENZ_hPTPN13, was analyzed in the positive analysis fitting direction relative to DMSO as the negative control and baseline of activity. Using a type of enzyme reporter, loss-of-signal activity can be used to understand changes in the enzymatic activity as they relate to the gene PTPN13. Furthermore, this assay endpoint can be referred to as a primary readout, because this assay has produced multiple assay endpoints where this one serves a enzymatic activity function. To generalize the intended target to other relatable targets, this assay endpoint is annotated to the phosphatase intended target family, where the subfamily is non-receptor tyrosine phosphatase. […]
# [4] = target: human Protein Tyrosine Phosphatase Non-receptor Type 9 (PTPN9), PTPN9 (gene 5780) (UniProt P43378); assay: NVS_ENZ_hPTPN9: NovaScreen (NVS) Enzymatic Assay for human Protein Tyrosine Phosphatase Non-receptor Type 9 (PTPN9) (AID 2283209)
# Procedure, shortened: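 Sf9-expressed enzyme in a cell-free assay, fluorescence read 1.33 h after dosing with mobility-shift separation of substrate and product. Tested at 25 uM in duplicate, then up to 50 uM; signal loss versus DMSO.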
# [5] = target: human Protein Tyrosine Phosphatase Receptor Type B (PTPRB), PTPRB (gene 5787) (UniProt P23467); assay: NVS_ENZ_hPTPRB: NovaScreen (NVS) Enzymatic Assay for human Protein Tyrosine Phosphatase Receptor Type B (PTPRB) (AID 2283211)
# Procedure, shortened: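 Recombinant human PTPRB with a fluorescent substrate, product separated by electrophoretic mobility shift; read 1 h after dosing. Primary screen in duplicate at 25 uM; actives then retested in concentration series; loss of signal versus DMSO.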
# [6] = target: human Protein Tyrosine Phosphatase Receptor Type C (PTPRC), PTPRC (gene 5788) (UniProt P08575); assay: NVS_ENZ_hPTPRC: NovaScreen (NVS) Enzymatic Assay for human Protein Tyrosine Phosphatase Receptor Type C (PTPRC) (AID 2283212)
# Procedure: NVS_ENZ_hPTPRC is a biochemical, single-readout assay that uses extracted gene-proteins from yeast cells in a cell-free assay. Measurements were taken 1 hour after chemical dosing in a 96-well plate.NVS_ENZ_hPTPRC is one of one assay component(s) measured or calculated from the NVS_ENZ_hPTPRC assay. It is designed to make measurements of enzyme activity, a form of enzyme reporter, as detected with absorbance signals by Colorimetric technology.Data from the assay component NVS_ENZ_hPTPRC was analyzed into 1 assay endpoint. This assay endpoint, NVS_ENZ_hPTPRC, was analyzed in the positive analysis fitting direction relative to DMSO as the negative control and baseline of activity. Using a type of enzyme reporter, loss-of-signal activity can be used to understand changes in the enzymatic activity as they relate to the gene PTPRC. Furthermore, this assay endpoint can be referred to as a primary readout, because this assay has produced multiple assay endpoints where this one serves a enzymatic activity function. To generalize the intended target to other relatable targets, this assay endpoint is annotated to the phosphatase intended target family, where the subfamily is receptor tyrosine phosphatase.
# Binding assays used specific radioligands (tritiated, iodinated) with non-radioactive competitive displacement ligands in agonist or antagonist protocols (as indicated) and various reference compounds and inhibitors to titrate specific binding to receptors and transporters. Most enzyme assays (CYPs, kinases, phosphatases, proteases, HDACs) used recombinant protein and specific substrates (fluorescence mostly, some colorimetric and radioactive) and inhibitors, followed by a biochemical separation of substrate and product. All assays for the biochemical HTS were initially run in duplicate at a single concentration (10 uM for CYP450 assays and 25 uM for all others). […]
# [7] = target: Tyrosine-protein phosphatase non-receptor type 14 (Homo sapiens) (UniProt Q15678); assay: NVS_ENZ_hPTPN14: NovaScreen (NVS) Enzymatic Assay for human Protein Tyrosine Phosphatase Non-receptor Type 14 (PTPN14) (AID 2283206)
# Procedure, shortened: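 Cell-free recombinant human PTPN14 with fluorescent substrate, read 0.5 h after dosing by fluorescence and electrophoretic mobility shift separating substrate from product. Primary screen at 25 uM in duplicate; hits run to 50 uM maximum; loss of signal versus DMSO.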
# [8] = target: human Protein Tyrosine Phosphatase Non-receptor Type 2 (PTPN2), PTPN2 (gene 5771) (UniProt P17706); assay: NVS_ENZ_hPTPN2: NovaScreen (NVS) Enzymatic Assay for human Protein Tyrosine Phosphatase Non-receptor Type 2 (PTPN2) (AID 2283207)
# Procedure, shortened: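 Cell-free recombinant enzyme with fluorescent substrate, product separated by electrophoretic mobility shift; read 1 h after dosing. Primary screen single concentration (25 uM) in duplicate; actives followed in concentration series; loss of signal versus DMSO.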
# [9] = target: human Protein Tyrosine Phosphatase Non-receptor Type 6 (PTPN6), PTPN6 (gene 5777) (UniProt P29350); assay: NVS_ENZ_hPTPN6: NovaScreen (NVS) Enzymatic Assay for human Protein Tyrosine Phosphatase Non-receptor Type 6 (PTPN6) (AID 2283210)
# Procedure, shortened: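 Cell-free assay with recombinant PTPN6 expressed in SF9 cells, fluorescent substrate, product separated from substrate by electrophoretic mobility shift; read 1.33 hours after dosing. Primary screen in duplicate at 25 uM, actives retested in concentration series; DMSO baseline.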
# [10] = target: human Protein Tyrosine Phosphatase Non-receptor Type 4 (PTPN4), PTPN4 (gene 5775) (UniProt P29074); assay: NVS_ENZ_hPTPN4: NovaScreen (NVS) Enzymatic Assay for human Protein Tyrosine Phosphatase Non-receptor Type 4 (PTPN4) (AID 2283208)
# Procedure, shortened: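 Cell-free assay of PTPN4 expressed in Sf9 cells, using a fluorescent substrate with product separated by mobility shift; read 1.33 h after dosing. Single-point screen at 25 uM, then concentration-response up to 50 uM. Loss of signal relative to DMSO.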
# Tyrosine-protein phosphatase non-receptor type 12 (Homo sapiens), sequence (Q05209 whole entry, looked up): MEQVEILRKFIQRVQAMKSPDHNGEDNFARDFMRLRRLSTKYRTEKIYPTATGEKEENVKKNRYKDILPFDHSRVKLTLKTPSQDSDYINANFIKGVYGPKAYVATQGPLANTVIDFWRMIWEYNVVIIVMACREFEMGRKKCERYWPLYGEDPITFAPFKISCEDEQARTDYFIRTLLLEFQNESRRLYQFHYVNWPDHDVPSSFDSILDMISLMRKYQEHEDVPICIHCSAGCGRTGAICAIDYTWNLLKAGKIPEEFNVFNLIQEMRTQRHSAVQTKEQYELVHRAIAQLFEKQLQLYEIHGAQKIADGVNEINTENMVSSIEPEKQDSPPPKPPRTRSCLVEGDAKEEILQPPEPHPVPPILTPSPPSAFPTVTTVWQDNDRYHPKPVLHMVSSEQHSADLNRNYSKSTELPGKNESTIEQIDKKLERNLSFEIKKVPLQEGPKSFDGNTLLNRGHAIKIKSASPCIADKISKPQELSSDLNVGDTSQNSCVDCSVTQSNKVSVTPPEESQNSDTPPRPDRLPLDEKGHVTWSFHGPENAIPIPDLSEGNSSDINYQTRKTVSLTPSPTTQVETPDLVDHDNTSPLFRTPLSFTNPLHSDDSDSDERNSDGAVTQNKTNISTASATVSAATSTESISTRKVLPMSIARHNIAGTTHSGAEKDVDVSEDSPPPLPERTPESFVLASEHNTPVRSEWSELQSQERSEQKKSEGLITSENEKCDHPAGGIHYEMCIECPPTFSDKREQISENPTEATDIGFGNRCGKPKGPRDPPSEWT
# human Phosphatase and Tensin Homolog (PTEN), PTEN (gene 5728), sequence (P60484 whole entry, looked up): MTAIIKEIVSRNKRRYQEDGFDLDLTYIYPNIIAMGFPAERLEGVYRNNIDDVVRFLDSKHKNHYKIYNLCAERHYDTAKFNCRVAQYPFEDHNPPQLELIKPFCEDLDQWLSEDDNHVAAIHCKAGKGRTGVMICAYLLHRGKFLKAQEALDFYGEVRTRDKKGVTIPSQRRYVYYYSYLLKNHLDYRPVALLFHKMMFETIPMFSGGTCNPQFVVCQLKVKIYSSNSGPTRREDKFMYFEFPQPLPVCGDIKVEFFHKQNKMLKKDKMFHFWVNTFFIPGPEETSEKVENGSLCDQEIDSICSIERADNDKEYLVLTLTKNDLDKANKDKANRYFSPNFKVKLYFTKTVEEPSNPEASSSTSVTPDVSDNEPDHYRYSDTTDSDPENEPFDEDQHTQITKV
# human Protein Tyrosine Phosphatase Receptor Type B (PTPRB), PTPRB (gene 5787), sequence (P23467 whole entry, looked up): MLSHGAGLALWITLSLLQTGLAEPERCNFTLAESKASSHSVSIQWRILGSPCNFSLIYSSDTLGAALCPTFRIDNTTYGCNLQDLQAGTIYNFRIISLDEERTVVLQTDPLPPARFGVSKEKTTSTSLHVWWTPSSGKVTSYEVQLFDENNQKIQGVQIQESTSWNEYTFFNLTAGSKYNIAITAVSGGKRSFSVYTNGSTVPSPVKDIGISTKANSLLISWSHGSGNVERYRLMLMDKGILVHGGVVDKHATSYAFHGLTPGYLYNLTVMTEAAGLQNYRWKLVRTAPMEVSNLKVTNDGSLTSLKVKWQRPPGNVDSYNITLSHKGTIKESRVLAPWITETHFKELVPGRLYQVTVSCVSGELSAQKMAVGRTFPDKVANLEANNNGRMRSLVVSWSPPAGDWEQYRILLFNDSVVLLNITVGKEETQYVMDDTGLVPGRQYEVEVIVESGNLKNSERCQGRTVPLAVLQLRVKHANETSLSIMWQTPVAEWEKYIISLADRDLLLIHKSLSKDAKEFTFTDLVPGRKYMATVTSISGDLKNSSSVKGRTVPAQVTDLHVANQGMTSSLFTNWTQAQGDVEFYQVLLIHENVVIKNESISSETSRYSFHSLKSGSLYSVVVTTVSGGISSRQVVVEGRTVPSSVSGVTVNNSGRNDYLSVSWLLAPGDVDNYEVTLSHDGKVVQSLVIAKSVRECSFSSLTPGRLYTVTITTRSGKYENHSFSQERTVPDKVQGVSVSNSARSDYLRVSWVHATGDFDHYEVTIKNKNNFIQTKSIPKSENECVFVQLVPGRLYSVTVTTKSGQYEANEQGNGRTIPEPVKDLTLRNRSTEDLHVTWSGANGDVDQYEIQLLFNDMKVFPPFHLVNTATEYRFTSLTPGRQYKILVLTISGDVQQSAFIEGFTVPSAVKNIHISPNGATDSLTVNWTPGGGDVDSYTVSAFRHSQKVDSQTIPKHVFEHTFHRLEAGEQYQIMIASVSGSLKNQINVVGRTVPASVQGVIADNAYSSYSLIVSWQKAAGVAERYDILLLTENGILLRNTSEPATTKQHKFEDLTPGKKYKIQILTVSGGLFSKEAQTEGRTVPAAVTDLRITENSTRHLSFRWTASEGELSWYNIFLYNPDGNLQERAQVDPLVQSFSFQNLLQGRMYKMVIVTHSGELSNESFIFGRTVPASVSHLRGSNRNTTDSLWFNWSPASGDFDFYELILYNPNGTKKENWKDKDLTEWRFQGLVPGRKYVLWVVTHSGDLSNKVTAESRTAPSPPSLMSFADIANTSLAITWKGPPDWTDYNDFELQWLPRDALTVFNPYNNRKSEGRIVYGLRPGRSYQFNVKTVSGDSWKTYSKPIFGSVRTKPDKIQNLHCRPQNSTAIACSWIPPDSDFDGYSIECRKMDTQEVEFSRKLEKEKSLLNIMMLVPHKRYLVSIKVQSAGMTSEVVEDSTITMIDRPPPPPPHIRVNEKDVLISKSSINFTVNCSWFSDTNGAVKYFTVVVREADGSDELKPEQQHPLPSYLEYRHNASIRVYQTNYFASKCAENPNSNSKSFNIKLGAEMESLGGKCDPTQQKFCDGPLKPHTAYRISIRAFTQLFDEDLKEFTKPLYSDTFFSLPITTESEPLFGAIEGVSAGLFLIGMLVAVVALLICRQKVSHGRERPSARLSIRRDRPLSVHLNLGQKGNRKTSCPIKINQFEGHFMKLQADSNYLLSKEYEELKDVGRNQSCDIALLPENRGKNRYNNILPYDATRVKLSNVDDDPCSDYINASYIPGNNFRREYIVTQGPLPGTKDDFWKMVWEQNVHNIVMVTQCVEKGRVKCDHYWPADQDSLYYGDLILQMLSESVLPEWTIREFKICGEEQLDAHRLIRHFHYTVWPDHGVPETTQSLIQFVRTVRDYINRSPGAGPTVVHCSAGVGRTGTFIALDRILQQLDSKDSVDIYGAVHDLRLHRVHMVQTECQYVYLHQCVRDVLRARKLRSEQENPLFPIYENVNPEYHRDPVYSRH
# human Protein Tyrosine Phosphatase Non-receptor Type 2 (PTPN2), PTPN2 (gene 5771), sequence (P17706 whole entry, looked up): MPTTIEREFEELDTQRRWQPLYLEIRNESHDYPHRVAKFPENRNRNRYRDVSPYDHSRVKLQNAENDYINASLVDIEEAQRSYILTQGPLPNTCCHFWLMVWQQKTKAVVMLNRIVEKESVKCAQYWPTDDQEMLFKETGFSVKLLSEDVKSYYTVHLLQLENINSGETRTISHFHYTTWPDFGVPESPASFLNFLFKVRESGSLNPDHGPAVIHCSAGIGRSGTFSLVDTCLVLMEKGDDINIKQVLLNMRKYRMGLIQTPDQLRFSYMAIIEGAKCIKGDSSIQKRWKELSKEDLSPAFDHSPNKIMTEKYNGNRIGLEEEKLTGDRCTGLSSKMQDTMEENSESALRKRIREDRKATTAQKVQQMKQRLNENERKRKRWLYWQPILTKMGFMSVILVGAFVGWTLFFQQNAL
# human Protein Tyrosine Phosphatase Receptor Type C (PTPRC), PTPRC (gene 5788), sequence (P08575 whole entry, looked up): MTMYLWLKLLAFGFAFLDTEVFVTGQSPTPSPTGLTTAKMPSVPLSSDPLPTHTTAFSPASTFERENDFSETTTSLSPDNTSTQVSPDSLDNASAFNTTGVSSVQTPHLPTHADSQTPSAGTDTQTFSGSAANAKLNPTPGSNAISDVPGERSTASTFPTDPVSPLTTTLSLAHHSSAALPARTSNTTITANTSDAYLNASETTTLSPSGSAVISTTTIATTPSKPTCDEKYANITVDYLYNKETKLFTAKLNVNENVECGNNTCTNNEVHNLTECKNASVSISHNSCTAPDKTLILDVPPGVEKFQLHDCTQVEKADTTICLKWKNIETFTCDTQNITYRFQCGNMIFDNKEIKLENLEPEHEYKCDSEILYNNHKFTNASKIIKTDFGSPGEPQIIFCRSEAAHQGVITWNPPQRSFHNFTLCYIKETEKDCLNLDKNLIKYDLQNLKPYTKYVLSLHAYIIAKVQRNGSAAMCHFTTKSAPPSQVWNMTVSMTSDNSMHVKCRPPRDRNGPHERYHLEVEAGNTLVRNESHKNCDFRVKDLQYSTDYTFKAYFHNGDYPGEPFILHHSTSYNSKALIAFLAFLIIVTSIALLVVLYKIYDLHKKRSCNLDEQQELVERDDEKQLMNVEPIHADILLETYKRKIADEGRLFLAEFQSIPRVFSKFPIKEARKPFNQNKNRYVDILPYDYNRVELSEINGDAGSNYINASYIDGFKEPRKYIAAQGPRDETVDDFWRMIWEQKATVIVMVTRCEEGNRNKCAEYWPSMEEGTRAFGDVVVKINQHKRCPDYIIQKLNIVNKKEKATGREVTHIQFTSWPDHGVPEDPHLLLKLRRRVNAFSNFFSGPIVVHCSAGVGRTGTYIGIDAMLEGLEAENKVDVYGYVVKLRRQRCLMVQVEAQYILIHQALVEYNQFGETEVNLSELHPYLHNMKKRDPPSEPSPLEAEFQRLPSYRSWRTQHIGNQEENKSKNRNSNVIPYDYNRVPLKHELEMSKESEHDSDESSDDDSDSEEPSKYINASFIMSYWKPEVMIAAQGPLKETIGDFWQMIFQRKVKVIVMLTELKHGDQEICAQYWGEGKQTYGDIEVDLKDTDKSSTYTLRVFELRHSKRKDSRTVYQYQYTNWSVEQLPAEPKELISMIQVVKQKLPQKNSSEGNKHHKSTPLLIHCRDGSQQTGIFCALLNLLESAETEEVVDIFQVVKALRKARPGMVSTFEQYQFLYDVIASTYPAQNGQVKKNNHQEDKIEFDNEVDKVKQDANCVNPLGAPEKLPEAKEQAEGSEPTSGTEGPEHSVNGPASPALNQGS
smiles,measurement,setting,value
CCCCCCCCCCCCc1cccc(S(=O)(=O)O)c1,AC50,[1],12.9 µM (active)
same,AC50,[2],12.8 µM (active)
same,AC50,[3],22.7 µM (active)
same,AC50,[4],5.53 µM (active)
same,AC50,[5],19.2 µM (active)
same,AC50,[6],6.82 µM (active)
CC(C)O.CC(C)O.OCCN(CCO)CCO.OCCN(CCO)CCO.[Ti],AC50,[1],0.493 µM (active)
same,AC50,[2],0.00439 µM (active)
same,AC50,[3],3.51 µM (active)
same,AC50,[7],0.00229 µM (active)
same,AC50,[8],0.00229 µM (active)
same,AC50,[5],0.00229 µM (active)
Nc1c(Oc2ccccc2)cc(O)c2c1C(=O)c1ccccc1C2=O,outcome,[1],inactive
Cc1ccccc1OP(=O)(Oc1ccccc1)Oc1ccccc1,AC50,[1],44.9 µM (active)
Clc1cccc(Cl)c1Cl,outcome,[1],inactive
same,outcome,[2],inactive
Cc1ccccc1OP(=O)(Oc1ccccc1C)Oc1ccccc1C,AC50,[1],45.1 µM (active)
OC(Cc1ccccc1Cl)(Cn1[nH]cnc1=S)C1(Cl)CC1 (stereo not drawn),outcome,[1],inactive
C[C@]12CC[C@@H](O)C[C@@H]1CC[C@@H]1[C@@H]2CC[C@]2(C)C(=O)CC[C@@H]12,outcome,[1],inactive
COc1nn(C(=O)NS(=O)(=O)c2ccccc2OC(F)(F)F)c(=O)n1C,AC50,[1],9.29 µM (active)
same,AC50,[2],5.64 µM (active)
same,AC50,[5],6.08 µM (active)
COCC(=O)N(c1c(C)cccc1C)[C@H](C)C(=O)OC,outcome,[1],inactive
COc1ccccc1N,AC50,[9],22.6 µM (active)
same,AC50,[6],17.5 µM (active)
Oc1cc(Cl)c(Cl)cc1Cl,outcome,[9],inactive
CN(C)C(=S)S,outcome,[1],inactive
same,AC50,[6],7.44 µM (active)
CCCCC(CC)COC(=O)Cl (stereo not drawn),AC50,[1],4.14 µM (active)
O=C(CBr)c1ccc(O)cc1,outcome,[5],inactive
Cc1cccc(OP(=O)(Oc2cccc(C)c2)Oc2cccc(C)c2)c1,outcome,[1],inactive
O=C1c2ccccc2C(=O)C1C(=O)C(c1ccccc1)c1ccc(Cl)cc1 (stereo not drawn),AC50,[1],15.2 µM (active)
same,AC50,[2],20 µM (active)
same,AC50,[5],14.7 µM (active)
CC(C)(COCC1CO1)COCC1CO1 (stereo not drawn),outcome,[1],inactive
N#Cc1cccnc1,outcome,[1],inactive
same,outcome,[2],inactive
same,outcome,[8],inactive
same,outcome,[10],inactive
same,outcome,[4],inactive
same,outcome,[5],inactive
CCCCCCCCCCCCOS(=O)(=O)O,AC50,[1],21.6 µM (active)
same,outcome,[8],inactive
